# ChEMBL document CHEMBL1961873, “Compounds: GSK PKIS; Assays: Nanosyn kinase panel” (2012)
# Key:
# [1] = target: T1, Inhibitor of nuclear factor kappa-B kinase subunit epsilon (Homo sapiens) (UniProt Q14164); settings: at 1 µM;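 note: reported values are averaged percent inhibition figures against human IKKε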
# T1 sequence (whole entry): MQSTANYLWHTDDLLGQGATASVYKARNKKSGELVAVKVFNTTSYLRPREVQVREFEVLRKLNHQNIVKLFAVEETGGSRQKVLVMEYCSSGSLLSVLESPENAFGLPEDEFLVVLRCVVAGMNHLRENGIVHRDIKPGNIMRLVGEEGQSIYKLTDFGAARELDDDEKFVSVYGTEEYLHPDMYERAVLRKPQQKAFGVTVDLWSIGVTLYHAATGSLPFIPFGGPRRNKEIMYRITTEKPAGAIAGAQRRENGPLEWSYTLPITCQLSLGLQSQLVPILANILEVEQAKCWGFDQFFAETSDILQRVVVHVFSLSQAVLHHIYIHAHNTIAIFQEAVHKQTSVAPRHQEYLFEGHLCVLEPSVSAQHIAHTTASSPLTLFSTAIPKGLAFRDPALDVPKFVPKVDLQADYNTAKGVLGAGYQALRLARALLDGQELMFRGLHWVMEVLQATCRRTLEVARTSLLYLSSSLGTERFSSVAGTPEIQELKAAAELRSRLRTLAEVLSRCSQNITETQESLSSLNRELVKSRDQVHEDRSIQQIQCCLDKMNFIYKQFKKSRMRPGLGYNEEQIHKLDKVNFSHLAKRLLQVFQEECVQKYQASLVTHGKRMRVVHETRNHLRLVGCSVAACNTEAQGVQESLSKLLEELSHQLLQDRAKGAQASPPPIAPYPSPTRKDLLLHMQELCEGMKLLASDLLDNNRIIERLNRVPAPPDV
# [2] = target: T2, Serine/threonine-protein kinase Nek1 (Homo sapiens) (UniProt Q96PY6); settings: at 0.1 µM
# T2 sequence (whole entry): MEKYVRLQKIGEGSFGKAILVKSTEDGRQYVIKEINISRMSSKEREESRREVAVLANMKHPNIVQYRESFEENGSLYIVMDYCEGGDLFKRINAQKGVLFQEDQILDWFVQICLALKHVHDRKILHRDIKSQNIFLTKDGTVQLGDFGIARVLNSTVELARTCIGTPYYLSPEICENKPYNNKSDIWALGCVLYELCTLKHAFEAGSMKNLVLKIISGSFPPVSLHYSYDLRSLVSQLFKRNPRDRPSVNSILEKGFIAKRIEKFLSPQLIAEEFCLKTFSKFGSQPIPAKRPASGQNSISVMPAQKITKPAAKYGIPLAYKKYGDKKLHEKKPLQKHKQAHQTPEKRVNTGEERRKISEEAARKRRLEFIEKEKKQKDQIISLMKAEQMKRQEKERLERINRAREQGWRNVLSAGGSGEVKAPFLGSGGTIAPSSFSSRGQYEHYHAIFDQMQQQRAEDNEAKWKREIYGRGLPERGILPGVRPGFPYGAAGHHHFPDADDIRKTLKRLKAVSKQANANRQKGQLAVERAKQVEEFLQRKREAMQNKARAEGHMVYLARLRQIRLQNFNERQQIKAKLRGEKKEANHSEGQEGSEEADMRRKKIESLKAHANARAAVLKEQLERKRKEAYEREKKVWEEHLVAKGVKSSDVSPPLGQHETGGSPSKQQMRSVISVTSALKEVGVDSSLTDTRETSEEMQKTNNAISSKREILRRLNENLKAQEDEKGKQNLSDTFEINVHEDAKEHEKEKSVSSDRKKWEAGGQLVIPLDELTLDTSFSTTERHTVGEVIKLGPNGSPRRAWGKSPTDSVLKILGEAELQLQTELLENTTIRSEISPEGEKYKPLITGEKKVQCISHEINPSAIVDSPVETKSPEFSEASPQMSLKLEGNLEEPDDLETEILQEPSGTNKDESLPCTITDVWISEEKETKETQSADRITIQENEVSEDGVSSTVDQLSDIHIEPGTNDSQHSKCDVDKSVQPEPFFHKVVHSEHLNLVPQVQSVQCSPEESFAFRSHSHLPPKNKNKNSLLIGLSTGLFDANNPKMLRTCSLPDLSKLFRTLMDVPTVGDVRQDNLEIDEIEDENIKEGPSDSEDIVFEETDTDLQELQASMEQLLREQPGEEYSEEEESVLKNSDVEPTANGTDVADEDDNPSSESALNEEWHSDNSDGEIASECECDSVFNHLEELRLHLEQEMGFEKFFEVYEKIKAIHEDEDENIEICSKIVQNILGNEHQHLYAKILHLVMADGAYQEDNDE
# [3] = target: T2, Serine/threonine-protein kinase Nek1 (Homo sapiens); settings: at 1 µM
# [4] = target: T3, Serine/threonine-protein kinase Nek2 (Homo sapiens) (UniProt P51955); settings: at 0.1 µM
# T3 sequence (whole entry): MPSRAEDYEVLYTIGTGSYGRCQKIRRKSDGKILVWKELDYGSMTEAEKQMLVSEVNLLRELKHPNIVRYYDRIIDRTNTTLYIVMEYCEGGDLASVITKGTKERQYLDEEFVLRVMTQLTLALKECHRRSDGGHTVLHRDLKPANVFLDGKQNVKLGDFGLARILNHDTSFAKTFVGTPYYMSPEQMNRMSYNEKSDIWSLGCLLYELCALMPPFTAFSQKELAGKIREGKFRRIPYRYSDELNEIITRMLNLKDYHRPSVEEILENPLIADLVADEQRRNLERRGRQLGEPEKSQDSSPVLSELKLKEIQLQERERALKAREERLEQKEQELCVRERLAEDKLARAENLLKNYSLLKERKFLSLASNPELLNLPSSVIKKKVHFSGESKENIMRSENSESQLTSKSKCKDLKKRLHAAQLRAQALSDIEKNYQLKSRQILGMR
# [5] = target: T3, Serine/threonine-protein kinase Nek2 (Homo sapiens); settings: at 1 µM
# [6] = target: Serine/threonine-protein kinase Nek6 (Homo sapiens) (UniProt Q9HC98); settings: at 0.1 µM
# [7] = target: Serine/threonine-protein kinase Nek6 (Homo sapiens) (UniProt Q9HC98); settings: at 1 µM
# [8] = target: Serine/threonine-protein kinase Nek7 (Homo sapiens) (UniProt Q8TDX7); settings: at 0.1 µM
# [9] = target: Serine/threonine-protein kinase Nek7 (Homo sapiens) (UniProt Q8TDX7); settings: at 1 µM
# [10] = target: T4, Serine/threonine-protein kinase Nek9 (Homo sapiens) (UniProt Q8TD19); settings: at 0.1 µM
# T4 sequence (whole entry): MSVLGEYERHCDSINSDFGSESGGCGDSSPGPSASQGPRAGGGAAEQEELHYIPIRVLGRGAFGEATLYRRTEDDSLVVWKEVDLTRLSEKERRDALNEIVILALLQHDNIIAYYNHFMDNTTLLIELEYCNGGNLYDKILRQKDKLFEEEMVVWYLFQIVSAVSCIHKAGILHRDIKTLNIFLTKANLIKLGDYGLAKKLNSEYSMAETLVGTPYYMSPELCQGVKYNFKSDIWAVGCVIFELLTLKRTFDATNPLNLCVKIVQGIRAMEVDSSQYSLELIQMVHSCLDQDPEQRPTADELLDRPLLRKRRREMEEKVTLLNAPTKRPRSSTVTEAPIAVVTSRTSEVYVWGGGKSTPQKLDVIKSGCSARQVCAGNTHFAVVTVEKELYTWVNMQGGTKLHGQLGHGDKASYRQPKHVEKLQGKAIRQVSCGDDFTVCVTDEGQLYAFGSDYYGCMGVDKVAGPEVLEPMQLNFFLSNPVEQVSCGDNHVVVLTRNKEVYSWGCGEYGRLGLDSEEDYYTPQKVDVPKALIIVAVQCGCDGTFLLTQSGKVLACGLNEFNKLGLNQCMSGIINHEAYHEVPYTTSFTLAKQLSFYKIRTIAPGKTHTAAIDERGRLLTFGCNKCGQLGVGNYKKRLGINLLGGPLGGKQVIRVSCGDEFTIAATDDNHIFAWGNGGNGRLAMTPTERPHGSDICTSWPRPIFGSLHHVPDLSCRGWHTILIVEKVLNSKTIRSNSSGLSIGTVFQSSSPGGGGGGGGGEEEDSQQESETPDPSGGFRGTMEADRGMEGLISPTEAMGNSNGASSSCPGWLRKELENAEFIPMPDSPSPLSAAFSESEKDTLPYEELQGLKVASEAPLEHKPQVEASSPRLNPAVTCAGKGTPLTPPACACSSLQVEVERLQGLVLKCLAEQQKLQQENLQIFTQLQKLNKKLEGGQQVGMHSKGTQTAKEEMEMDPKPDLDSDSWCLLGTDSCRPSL
# [11] = target: T4, Serine/threonine-protein kinase Nek9 (Homo sapiens); settings: at 1 µM
# [12] = target: Serine/threonine-protein kinase PLK1 (Homo sapiens) (UniProt P53350); settings: at 0.1 µM
# [13] = target: Serine/threonine-protein kinase PLK1 (Homo sapiens) (UniProt P53350); settings: at 1 µM
# [14] = target: T5, Dual specificity protein kinase TTK (Homo sapiens) (UniProt P33981); settings: at 0.1 µM
# T5 sequence (whole entry): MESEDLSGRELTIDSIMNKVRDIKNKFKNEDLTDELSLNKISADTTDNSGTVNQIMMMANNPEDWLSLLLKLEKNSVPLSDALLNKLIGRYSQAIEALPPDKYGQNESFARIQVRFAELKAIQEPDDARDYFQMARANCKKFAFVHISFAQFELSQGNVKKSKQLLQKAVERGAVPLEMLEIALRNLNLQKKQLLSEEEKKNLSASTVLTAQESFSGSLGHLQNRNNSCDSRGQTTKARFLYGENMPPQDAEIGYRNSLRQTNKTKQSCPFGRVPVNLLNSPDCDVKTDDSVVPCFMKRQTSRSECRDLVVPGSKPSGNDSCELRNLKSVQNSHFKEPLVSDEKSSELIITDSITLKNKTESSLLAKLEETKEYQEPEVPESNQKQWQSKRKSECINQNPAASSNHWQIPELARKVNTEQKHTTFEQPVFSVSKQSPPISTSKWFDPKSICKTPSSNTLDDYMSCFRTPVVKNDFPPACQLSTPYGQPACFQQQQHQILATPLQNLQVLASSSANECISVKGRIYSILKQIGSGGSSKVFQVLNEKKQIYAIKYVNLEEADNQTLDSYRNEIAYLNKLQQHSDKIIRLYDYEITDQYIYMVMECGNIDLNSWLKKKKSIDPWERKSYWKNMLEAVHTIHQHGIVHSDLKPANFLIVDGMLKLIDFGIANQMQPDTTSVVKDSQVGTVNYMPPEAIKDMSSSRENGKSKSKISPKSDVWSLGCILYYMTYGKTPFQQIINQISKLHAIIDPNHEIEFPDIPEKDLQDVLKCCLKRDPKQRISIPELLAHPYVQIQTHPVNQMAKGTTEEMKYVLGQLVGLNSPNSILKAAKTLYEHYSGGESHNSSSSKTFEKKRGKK
# [15] = system: T6, Receptor-type tyrosine-protein kinase FLT3 (Homo sapiens), P36888 [D835Y]; settings: at 1 µM
# T6 sequence (whole entry): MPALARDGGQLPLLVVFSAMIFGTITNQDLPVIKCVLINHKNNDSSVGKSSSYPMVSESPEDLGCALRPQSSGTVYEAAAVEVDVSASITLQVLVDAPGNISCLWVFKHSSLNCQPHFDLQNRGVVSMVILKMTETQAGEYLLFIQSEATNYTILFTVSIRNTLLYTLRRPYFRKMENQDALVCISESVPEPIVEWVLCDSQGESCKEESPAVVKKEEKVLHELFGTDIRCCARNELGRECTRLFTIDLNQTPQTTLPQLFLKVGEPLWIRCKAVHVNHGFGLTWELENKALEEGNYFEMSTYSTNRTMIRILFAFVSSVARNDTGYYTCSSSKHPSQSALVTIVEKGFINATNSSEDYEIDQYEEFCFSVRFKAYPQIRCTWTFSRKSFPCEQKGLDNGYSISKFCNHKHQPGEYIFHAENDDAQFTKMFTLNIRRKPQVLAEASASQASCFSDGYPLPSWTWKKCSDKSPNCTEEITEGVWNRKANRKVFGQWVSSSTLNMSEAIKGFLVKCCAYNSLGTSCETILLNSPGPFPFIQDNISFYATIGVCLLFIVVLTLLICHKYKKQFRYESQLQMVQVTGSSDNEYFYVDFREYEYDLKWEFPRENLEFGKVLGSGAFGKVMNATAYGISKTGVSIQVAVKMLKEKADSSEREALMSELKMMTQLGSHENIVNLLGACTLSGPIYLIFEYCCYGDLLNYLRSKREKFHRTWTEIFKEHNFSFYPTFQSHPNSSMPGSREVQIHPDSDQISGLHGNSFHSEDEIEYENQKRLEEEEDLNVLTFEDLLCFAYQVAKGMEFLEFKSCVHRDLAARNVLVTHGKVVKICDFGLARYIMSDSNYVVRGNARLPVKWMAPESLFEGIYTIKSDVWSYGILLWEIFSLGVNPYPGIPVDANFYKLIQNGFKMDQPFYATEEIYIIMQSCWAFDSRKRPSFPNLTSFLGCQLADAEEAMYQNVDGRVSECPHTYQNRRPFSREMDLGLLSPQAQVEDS
# [16] = target: Vascular endothelial growth factor receptor 3 (Homo sapiens) (UniProt P35916); settings: at 0.1 µM
# [17] = target: Vascular endothelial growth factor receptor 3 (Homo sapiens) (UniProt P35916); settings: at 1 µM
# [18] = target: Macrophage colony-stimulating factor 1 receptor (Homo sapiens) (UniProt P07333); settings: at 0.1 µM
# [19] = target: Macrophage colony-stimulating factor 1 receptor (Homo sapiens) (UniProt P07333); settings: at 1 µM
# [20] = target: Tyrosine-protein kinase Fyn (Homo sapiens) (UniProt P06241); settings: at 0.1 µM
# Chain of Tyrosine-protein kinase Fyn (Homo sapiens) (P06241 2-537 limits assumed): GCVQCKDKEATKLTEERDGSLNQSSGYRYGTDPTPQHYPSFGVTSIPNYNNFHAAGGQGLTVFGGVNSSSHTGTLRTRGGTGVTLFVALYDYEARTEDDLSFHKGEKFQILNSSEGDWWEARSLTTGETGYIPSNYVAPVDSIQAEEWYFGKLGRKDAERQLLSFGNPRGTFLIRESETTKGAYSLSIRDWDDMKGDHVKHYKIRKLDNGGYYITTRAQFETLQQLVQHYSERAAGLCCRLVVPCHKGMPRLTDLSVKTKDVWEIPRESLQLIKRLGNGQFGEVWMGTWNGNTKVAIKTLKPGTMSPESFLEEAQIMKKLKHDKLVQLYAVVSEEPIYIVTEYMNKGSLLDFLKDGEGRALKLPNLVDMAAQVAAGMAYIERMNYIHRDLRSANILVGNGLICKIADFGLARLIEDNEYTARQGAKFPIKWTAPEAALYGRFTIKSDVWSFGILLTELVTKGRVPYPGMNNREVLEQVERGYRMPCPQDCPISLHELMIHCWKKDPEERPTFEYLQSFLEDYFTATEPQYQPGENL
# Chain of Serine/threonine-protein kinase PLK1 (Homo sapiens) (P53350 whole entry): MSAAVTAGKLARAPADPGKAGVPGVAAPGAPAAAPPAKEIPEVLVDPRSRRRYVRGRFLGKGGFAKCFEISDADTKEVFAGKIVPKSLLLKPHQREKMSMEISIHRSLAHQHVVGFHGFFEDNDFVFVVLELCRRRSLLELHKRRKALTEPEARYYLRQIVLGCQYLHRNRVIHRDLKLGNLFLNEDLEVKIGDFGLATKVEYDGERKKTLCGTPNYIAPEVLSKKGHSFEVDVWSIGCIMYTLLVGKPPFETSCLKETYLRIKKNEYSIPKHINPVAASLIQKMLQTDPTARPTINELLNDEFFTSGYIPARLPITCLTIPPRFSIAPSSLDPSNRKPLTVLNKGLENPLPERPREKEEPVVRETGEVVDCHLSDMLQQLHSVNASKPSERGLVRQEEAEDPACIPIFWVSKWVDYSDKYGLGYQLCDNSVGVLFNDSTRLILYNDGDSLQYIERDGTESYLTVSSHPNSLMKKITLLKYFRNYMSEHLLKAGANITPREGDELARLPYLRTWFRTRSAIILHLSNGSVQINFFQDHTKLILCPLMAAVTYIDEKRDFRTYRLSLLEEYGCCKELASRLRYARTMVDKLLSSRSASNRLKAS
# Chain of Serine/threonine-protein kinase Nek6 (Homo sapiens) (Q9HC98 whole entry): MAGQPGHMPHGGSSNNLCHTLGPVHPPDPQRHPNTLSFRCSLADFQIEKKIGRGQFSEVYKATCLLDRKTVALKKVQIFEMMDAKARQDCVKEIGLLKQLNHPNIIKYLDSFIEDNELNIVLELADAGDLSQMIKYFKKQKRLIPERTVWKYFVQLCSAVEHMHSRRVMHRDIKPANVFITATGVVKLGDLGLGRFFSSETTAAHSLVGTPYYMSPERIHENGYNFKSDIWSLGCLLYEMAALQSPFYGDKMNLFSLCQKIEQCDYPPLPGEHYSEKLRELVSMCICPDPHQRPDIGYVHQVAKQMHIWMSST
# Chain of Vascular endothelial growth factor receptor 3 (Homo sapiens) (P35916 whole entry): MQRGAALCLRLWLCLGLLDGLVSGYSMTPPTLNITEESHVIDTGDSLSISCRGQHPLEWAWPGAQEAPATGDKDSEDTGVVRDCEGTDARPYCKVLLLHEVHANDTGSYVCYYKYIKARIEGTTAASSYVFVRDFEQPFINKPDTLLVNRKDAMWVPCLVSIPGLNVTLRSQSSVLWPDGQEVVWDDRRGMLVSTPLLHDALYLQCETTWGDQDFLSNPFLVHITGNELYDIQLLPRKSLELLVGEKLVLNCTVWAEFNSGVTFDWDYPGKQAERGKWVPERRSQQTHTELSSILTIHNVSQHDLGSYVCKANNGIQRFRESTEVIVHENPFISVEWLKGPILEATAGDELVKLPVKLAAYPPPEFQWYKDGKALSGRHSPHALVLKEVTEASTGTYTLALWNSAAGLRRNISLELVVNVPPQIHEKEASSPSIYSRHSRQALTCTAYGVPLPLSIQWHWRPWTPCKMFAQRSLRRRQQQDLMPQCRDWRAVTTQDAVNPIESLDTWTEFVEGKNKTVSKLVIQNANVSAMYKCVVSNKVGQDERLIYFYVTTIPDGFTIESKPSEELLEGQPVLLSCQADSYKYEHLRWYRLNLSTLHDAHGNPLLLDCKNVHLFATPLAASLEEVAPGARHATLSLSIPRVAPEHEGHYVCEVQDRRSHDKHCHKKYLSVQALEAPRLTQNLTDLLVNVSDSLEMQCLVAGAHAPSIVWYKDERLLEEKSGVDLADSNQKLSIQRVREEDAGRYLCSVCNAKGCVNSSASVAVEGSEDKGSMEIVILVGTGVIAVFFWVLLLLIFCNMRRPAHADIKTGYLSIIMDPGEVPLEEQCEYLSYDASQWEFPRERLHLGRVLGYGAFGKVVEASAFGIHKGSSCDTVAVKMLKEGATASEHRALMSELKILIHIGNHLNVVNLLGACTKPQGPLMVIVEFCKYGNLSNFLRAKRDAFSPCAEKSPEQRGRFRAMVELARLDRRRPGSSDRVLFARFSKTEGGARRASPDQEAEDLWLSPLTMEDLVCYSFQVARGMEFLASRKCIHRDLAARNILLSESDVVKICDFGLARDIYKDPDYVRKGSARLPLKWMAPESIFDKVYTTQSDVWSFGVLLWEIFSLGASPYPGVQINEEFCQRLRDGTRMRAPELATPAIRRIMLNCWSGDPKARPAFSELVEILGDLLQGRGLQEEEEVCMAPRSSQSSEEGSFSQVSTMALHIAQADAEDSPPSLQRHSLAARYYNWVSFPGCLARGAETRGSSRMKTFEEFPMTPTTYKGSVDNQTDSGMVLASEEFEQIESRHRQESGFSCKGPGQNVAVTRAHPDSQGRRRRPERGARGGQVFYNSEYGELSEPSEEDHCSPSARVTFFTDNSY
# Chain of Macrophage colony-stimulating factor 1 receptor (Homo sapiens) (P07333 whole entry): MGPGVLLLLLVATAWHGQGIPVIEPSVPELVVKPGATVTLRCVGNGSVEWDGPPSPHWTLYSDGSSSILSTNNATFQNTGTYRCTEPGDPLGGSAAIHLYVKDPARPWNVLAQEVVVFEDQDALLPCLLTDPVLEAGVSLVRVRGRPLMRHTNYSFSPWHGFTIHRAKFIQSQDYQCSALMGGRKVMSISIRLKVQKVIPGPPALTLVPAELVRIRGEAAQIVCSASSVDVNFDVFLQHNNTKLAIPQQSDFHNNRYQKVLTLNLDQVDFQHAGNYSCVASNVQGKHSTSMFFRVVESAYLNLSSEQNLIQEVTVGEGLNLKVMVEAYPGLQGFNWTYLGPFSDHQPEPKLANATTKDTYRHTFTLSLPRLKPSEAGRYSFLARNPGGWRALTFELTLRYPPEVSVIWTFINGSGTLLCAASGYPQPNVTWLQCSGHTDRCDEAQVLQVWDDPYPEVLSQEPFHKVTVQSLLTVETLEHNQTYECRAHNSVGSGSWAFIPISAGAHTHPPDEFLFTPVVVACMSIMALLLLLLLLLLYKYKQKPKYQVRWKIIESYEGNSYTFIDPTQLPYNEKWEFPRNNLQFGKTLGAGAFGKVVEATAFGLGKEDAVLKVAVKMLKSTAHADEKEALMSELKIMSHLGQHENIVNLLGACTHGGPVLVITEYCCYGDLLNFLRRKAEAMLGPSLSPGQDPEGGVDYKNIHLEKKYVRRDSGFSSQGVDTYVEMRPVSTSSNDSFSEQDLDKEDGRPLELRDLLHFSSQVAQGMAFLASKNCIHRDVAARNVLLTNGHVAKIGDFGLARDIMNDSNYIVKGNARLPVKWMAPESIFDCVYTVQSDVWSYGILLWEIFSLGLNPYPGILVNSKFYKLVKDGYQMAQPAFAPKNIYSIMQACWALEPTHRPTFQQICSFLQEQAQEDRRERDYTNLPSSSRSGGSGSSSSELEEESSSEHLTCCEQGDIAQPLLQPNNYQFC
# Chain of Serine/threonine-protein kinase Nek7 (Homo sapiens) (Q8TDX7 whole entry, looked up): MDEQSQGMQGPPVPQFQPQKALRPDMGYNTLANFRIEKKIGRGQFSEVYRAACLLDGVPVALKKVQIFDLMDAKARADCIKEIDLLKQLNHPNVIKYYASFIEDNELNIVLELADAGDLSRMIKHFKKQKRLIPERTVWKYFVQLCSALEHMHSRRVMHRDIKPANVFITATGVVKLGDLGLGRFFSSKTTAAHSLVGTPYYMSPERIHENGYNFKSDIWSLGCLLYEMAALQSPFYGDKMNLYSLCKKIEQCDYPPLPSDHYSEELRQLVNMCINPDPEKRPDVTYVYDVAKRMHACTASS
SMILES,inhibition [1] [%],inhibition [2] [%],inhibition [3] [%],inhibition [4] [%],inhibition [5] [%],inhibition [6] [%],inhibition [7] [%],inhibition [8] [%],inhibition [9] [%],inhibition [10] [%],inhibition [11] [%],inhibition [12] [%],inhibition [13] [%],inhibition [14] [%],inhibition [15] [%],inhibition [16] [%],inhibition [17] [%],inhibition [18] [%],inhibition [19] [%],inhibition [20] [%]
CCOc1ccc2c(-c3ccnc(Nc4cc(OC)cc(C(F)(F)F)c4)n3)cnn2n1,26.5,1.06,2.42,1.26,0.94,-0.49,1.7,2.79,2.42,3.87,7.2,0.53,1.68,-0.36,17,15.8,22.8,2.34,17.2,3.33
O=C(Nc1n[nH]c2nnc(-c3cccnc3)cc12)C1CC1,0.84,0.17,1.72,0.71,-2.27,-0.09,-0.1,0.09,1.6,7.25,1.12,-0.87,2.11,1.85,-1.95,0.27,3.35,-1.71,5.46,1.64
OCCCNc1nccc(-c2c(-c3ccc(F)cc3)nn3cc(C(F)(F)F)ccc23)n1,0.15,-0.37,0.3,2.83,2.24,4.06,-0.92,2.99,-4.27,7.44,0.58,3.57,1.96,3.55,1.7,-2.7,2.54,1.88,6.34,0.07
